Laboratory results as given in PubChem BioAssay (EPA / NIEHS).
Calls of active or inactive are those of the source. How the source made its calls: active means hit-call score of the fitted dose curve at least 0.9, where 1 is the maximum; inactive means score below 0.9.

Tests used:
Conditions in all cases: mRNA level, 48 h; actives raise or lower the signal
[1] = read-out: ATP-citrate lyase (ACLY), ACLY (gene 47); experiment: LTEA_HepaRG_ACLY: Life Technologies and Expression Analysis (LTEA) Assay for ATP-citrate lyase (ACLY) using HepaRG (AID 2283466)
Outline: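 HepaRG, 48 h exposure, 8-pt half-log dilutions (top 100 uM), 0.5% DMSO. Readout: ACLY mRNA, TaqMan qRT-PCR, housekeeping-normalized (ACTB/GAPDH/POLR2A). Bidirectional curve fit vs DMSO.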

[2] = read-out: Peroxisomal acyl-coenzyme A oxidase 1 (ACOX1) gene, ACOX1 (gene 51); experiment: LTEA_HepaRG_ACOX1: Life Technologies and Expression Analysis (LTEA) Assay for Peroxisomal acyl-coenzyme A oxidase 1 (ACOX1) gene using HepaRG (AID 2283467)
Outline: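 Measured by qRT-PCR against three housekeeping genes: ACOX1 transcript change in human HepaRG cells after 48 h dosing. Concentrations ran up to 100 uM in half-log steps. Curves were fitted bidirectionally relative to 0.5% DMSO.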

[3] = read-out: Alkaline Phosphatase, Placental (ALPP) gene, ALPP (gene 250); experiment: LTEA_HepaRG_ALPP: Life Technologies and Expression Analysis (LTEA) Assay for Alkaline Phosphatase, Placental (ALPP) gene using HepaRG (AID 2283468);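 on AC50: differentiated human HepaRG liver cells in serum-free induction medium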
Outline: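 ALPP transcript level, measured by qRT-PCR and normalized to three housekeeping genes (ACTB, GAPDH, POLR2A), after 48 h dosing of differentiated HepaRG in serum-free induction medium. Top concentration 100 uM with half-log dilutions (8 points, 0.5% DMSO, duplicates); bidirectional fitting relative to DMSO.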

[4] = read-out: Bcl-2 (BAD) gene, BAD (gene 572); experiment: LTEA_HepaRG_BAD: Life Technologies and Expression Analysis (LTEA) Assay for Bcl-2 (BAD) gene using HepaRG (AID 2283469)
Outline: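 BAD transcript change, measured by qRT-PCR against three housekeeping genes and fitted in both directions relative to 0.5% DMSO, after 48 h chemical treatment of human HepaRG liver cells at concentrations up to 100 uM.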

[5] = read-out: Bcl-2 (BAX) gene, BAX (gene 581); experiment: LTEA_HepaRG_BAX: Life Technologies and Expression Analysis (LTEA) Assay for Bcl-2 (BAX) gene using HepaRG (AID 2283470)
Outline: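 Concentration-response endpoint fitted in both directions relative to 0.5% DMSO vehicle. Human HepaRG cultures receive test chemicals for 48 h at up to 100 uM; BAX mRNA is quantified by qRT-PCR against housekeeping genes.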

[6] = read-out: adenosine kinase (ADK) gene, ADK (gene 132); experiment: LTEA_HepaRG_ADK: Life Technologies and Expression Analysis (LTEA) Assay for adenosine kinase (ADK) gene using HepaRG (AID 2283471)
Outline: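 Read-out is ADK transcript level measured by qRT-PCR and normalised to three housekeeping genes. Cells are human HepaRG, dosed for 48 h at up to 100 uM in 0.5% DMSO. Gain or loss of signal is fitted against DMSO controls.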

[7] = read-out: Alpha-fetoprotein (AFP) gene, AFP (gene 174); experiment: LTEA_HepaRG_AFP: Life Technologies and Expression Analysis (LTEA) Assay for Alpha-fetoprotein (AFP) gene using HepaRG (AID 2283472)
Outline: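 After a 48 h plating period, cells are moved to serum-free induction medium and dosed in duplicate (100 uM maximum, half-log dilutions, 0.5% DMSO) for another 48 h. Total RNA goes to TaqMan qRT-PCR; AFP signal is housekeeping-normalized.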

BCL2L11 (gene 10018) = experiment: LTEA_HepaRG_BCL2L11: Life Technologies and Expression Analysis (LTEA) Assay for Bcl-2 (BCL2L11) gene using HepaRG (AID 2283473)
Outline: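 BCL2L11 transcript levels are measured by Fluidigm qRT-PCR, normalized to three housekeeping genes. HepaRG cultures were plated 48 h, then treated 48 h with test chemical (top 100 uM, half-log, 0.5% DMSO vehicle); curves were fitted bidirectionally against DMSO.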

[8] = read-out: Apolipoprotein A-V (APOA5) gene, APOA5 (gene 116519); experiment: LTEA_HepaRG_APOA5: Life Technologies and Expression Analysis (LTEA) Assay for Apolipoprotein A-V (APOA5) gene using HepaRG (AID 2283474)
Outline: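 APOA5 transcript levels were quantified by qRT-PCR, normalized to three housekeeping genes, after 48 h chemical treatment of HepaRG cells (8 points, 100 uM maximum, half-log steps, 0.5% DMSO). Curves fitted in both directions against vehicle.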

Caspase-3 (Homo sapiens) = Caspase-3 (Homo sapiens) (UniProt P42574); experiment: LTEA_HepaRG_CASP3: Life Technologies and Expression Analysis (LTEA) Assay for cysteine-aspartic acid protease (CASP3) using HepaRG (AID 2283477)
Sequence of Caspase-3 (Homo sapiens) (P42574 whole entry, looked up): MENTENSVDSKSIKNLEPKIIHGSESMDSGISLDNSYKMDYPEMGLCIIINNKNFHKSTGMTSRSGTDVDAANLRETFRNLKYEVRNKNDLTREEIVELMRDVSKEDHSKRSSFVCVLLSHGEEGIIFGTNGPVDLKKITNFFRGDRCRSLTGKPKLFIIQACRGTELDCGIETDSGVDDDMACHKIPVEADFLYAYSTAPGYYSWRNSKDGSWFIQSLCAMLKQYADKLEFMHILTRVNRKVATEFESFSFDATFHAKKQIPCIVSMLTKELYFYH
Outline: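 Expression of CASP3 was quantified by TaqMan qRT-PCR against three housekeeping genes (ACTB, GAPDH, POLR2A), bidirectionally versus 0.5% DMSO. HepaRG cultures received compounds in duplicate, top 100 uM with half-log steps, for 48 h in serum-free induction medium.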

[9] = read-out: Cytochrome P450 (CYP24A1), CYP24A1 (gene 1591); experiment: LTEA_HepaRG_CYP24A1: Life Technologies and Expression Analysis (LTEA) Assay for Cytochrome P450 (CYP24A1) using HepaRG (AID 2283478)
Outline: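 mRNA of CYP24A1 quantified by TaqMan qRT-PCR (ACTB/GAPDH/POLR2A normalization) after 48 h chemical exposure of HepaRG cells, top concentration 100 uM, half-log steps, 0.5% DMSO vehicle, duplicates. Curves fitted bidirectionally against DMSO baseline.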

[10] = read-out: cysteine-aspartic acid protease (CASP8), CASP8 (gene 841); experiment: LTEA_HepaRG_CASP8: Life Technologies and Expression Analysis (LTEA) Assay for cysteine-aspartic acid protease (CASP8) using HepaRG (AID 2283480)
Outline: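 HepaRG, 48 h exposure, duplicate wells; 8 conc, half-log from 100 uM, 0.5% DMSO. Serum-free induction medium. CASP8 mRNA by TaqMan qRT-PCR, norm. ACTB/GAPDH/POLR2A; gain/loss fitted vs DMSO.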

[11] = read-out: Cytochrome P450 (CYP2B6), CYP2B6 (gene 1555); experiment: LTEA_HepaRG_CYP2B6: Life Technologies and Expression Analysis (LTEA) Assay for Cytochrome P450 (CYP2B6) using HepaRG (AID 2283481)
Outline: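 CYP2B6 transcript level quantified by qRT-PCR against three housekeeping genes, fitted bidirectionally relative to DMSO. HepaRG cultures received chemicals for 48 h, 8-point half-log series from 100 uM in 0.5% DMSO, duplicate wells, serum-free induction medium.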

[12] = read-out: Cytochrome P450 2C19 (Homo sapiens) (UniProt P33261); experiment: LTEA_HepaRG_CYP2C19: Life Technologies and Expression Analysis (LTEA) Assay for CYP2C19 using HepaRG (AID 2283482)
Outline: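 CYP2C19 transcript levels by qRT-PCR, normalized to three housekeeping genes, in HepaRG cells after 48 h chemical exposure. Eight-point half-log series topping at 100 uM, 0.5% DMSO vehicle. Increases and decreases both fitted against DMSO.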

CYP2C8 (gene 1558) = experiment: LTEA_HepaRG_CYP2C8: Life Technologies and Expression Analysis (LTEA) Assay for CYP2C8 using HepaRG (AID 2283483)
Outline: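 CYP2C8 mRNA induction or loss, by qRT-PCR normalized to ACTB/GAPDH/POLR2A, is read in HepaRG cells after 48 h treatment. Concentrations run from 100 uM down in half-log dilutions, with 0.5% DMSO as vehicle and baseline.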

CYP2C9 (gene 1559) = experiment: LTEA_HepaRG_CYP2C9: Life Technologies and Expression Analysis (LTEA) Assay for CYP2C9 using HepaRG (AID 2283484)
Outline: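 Cells plated 48 h, switched to serum-free induction medium, then treated in duplicate for 48 h at eight concentrations (max 100 uM, 0.5% DMSO). RNA then analysed by qRT-PCR for CYP2C9; curves fitted in both directions relative to DMSO.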

CYP2E1 (gene 1571) = experiment: LTEA_HepaRG_CYP2E1: Life Technologies and Expression Analysis (LTEA) Assay for CYP2E1 using HepaRG (AID 2283485)
Outline: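 Differentiated HepaRG cells were treated in duplicate for 48 h with chemicals in 0.5% DMSO, from 100 uM downward in half-log dilutions. RNA was then analysed by qRT-PCR for CYP2E1 induction or loss.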

[13] = read-out: Apoptosis regulator Bcl-2 (Homo sapiens) (UniProt P10415); experiment: LTEA_HepaRG_BCL2: Life Technologies and Expression Analysis (LTEA) Assay for Bcl-2 gene using HepaRG (AID 2283475);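 further: BCL2 transcript by TaqMan qRT-PCR normalised to ACTB GAPDH and POLR2A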
Outline: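 Expression change of BCL2 mRNA in HepaRG after 48 h dosing, quantified by TaqMan qRT-PCR against three endogenous controls. Concentration-response used eight points up to 100 uM, vehicle 0.5% DMSO.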

[14] = read-out: Bcl-2 (BID) gene, BID (gene 637); experiment: LTEA_HepaRG_BID: Life Technologies and Expression Analysis (LTEA) Assay for Bcl-2 (BID) gene using HepaRG (AID 2283476)
Outline: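 Gain or loss of BID expression is fitted relative to 0.5% DMSO vehicle. Human HepaRG liver cells received a 48 h chemical exposure over an eight-point concentration range.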

Measured: AC50

Sequence of Cytochrome P450 2C19 (Homo sapiens) (P33261 whole entry, looked up): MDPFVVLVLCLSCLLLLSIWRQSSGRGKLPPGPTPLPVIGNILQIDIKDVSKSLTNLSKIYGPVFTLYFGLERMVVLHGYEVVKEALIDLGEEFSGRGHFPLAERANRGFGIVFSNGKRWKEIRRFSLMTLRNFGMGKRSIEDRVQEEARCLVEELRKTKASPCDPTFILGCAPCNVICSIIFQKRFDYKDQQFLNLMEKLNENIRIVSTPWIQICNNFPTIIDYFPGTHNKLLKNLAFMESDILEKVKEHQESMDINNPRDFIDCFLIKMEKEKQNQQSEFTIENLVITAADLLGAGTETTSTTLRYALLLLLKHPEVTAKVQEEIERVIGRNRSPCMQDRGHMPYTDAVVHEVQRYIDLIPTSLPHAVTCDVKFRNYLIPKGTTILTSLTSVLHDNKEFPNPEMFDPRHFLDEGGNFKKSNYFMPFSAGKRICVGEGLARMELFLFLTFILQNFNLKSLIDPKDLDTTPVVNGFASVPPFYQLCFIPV
Sequence of Apoptosis regulator Bcl-2 (Homo sapiens) (P10415 whole entry, looked up): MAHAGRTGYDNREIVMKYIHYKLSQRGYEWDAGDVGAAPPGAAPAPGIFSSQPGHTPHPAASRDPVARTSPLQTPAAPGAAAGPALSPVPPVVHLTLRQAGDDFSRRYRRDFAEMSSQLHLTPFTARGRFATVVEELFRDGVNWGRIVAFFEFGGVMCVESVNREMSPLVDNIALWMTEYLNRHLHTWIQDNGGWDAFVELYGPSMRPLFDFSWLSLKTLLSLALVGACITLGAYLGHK

Cc1ccc(C(C)(C)C)c(O)c1
not listed: [13] | [14]
inactive: all other assays above

CS(=O)(=O)c1ccc([C@@H](C[C@H]2CCC(=O)C2)C(=O)Nc2cnccn2)cc1Cl
inactive: [1] | [2] | CYP2C9 (gene 1559) | CYP2E1 (gene 1571)
active: [3] 2.94 µM | [4] 1.23 µM | [5] 25.4 µM | [6] 0.952 µM | [7] 0.908 µM | BCL2L11 (gene 10018) 1.15 µM | [8] 50 µM | [13] 16.1 µM | [14] 2.25 µM | Caspase-3 (Homo sapiens) 0.843 µM | [10] 1.2 µM | [12] 1.38 µM | CYP2C8 (gene 1558) 1.09 µM
